High-throughput results: PubChem, several laboratories
Only some compounds are listed: those with a hit (about 1.1% of all), similar ones and a draw of the others.
Calb FLC = affects C. albicans growth with fluconazole; C. albicans CaCi-2 (fluconazole-resistant clinical isolate) + fluconazole, Alamar Blue growth, 48 h; growth inhibition, % (concentration not given with the values); 0.57% of 300,000 active; AID 1979;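 active means growth inhibition above about 58% in most replicates, limit read from the data, passing the limit was not always enough; inconclusive means exactly half the replicates above a set limit; inactive means most replicates below a set limit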;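 further: all wells also contain fluconazole at 8 µg/ml as a sub-toxic cotreatment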
zVAD death inh = blocks zVAD induced death of L929 cells; L929 zVAD necroptosis rescue, ATP luminescence, 24 h; with zVAD 60 µM; viability rescue, % at 10 µM; 0.38% of 220,000 active;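 active means activation, scaled between plate controls, above about 75%, limit read from the data; inactive means activation under that limit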
TNF necrop inh = blocks TNF-alpha induced death of Jurkat FADD-/- cells. Jurkat FADD-/- TNF necroptosis rescue, ATP luminescence, 24 h; 0 = TNF only, 100 = no-TNF cells. activation (protection from cell death), % at 10 µM. 0.068% of 220,000 active;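 active means activation, meaning protection from cell death, of at least 50% relative to plate controls; inactive means activation below 50%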;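 further: necroptosis triggered by 40 ng/mL TNF-alpha added together with compound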
HIF activator = HIF pathway transcriptional activation | 0.32% of 300,000 active | activation, % at 7.5 µM (by protocol) | U2OS HRE-luciferase reporter, luminescence; normalized: DMSO 0%, desferrioxamine 100%;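 active means mean activation of at least 10% of the iron chelator positive control signal, with at least half of replicates also reaching 10%; inconclusive means mean and replicate majority disagree about reaching 10%; inactive means mean and most replicates under 10%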
zVAD necrop conf = confirmed blocker of zVAD induced death in L929 cells. shares compounds with zVAD death inh. L929 zVAD-induced necroptosis rescue, ATP luminescence, 24 h. activation (protection from necroptosis), % at 10 µM. 16% of 760 active;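 active means mean protection from necroptosis of at least 50% over duplicate tests; inactive means mean protection below 50%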
Of the large screens only hits and unclear results are named; the others gave an inactive call (follow-up assays come after a bar, where shown).

Cc1nccn1CC(=O)N/N=C/c1cccs1	none
Cn1nc(C(C)(C)C)cc1NC(=O)Nc1cc(Cl)cc(Cl)c1	zVAD death inh 94.0 | zVAD necrop conf 92.6
Cc1nnc(C)n1/N=C/c1cc2ccccc2nc1Cl	none
CCNC(=O)NC(=O)C(C)OC(=O)c1ccc(-n2nc(SC)sc2=S)cc1 (centres undefined)	zVAD death inh 82.3 | zVAD necrop conf inactive
Cc1ccc2[nH]c3c(c2c1)CCc1cn[nH]c1-3	zVAD death inh 88.8, TNF necrop inh 92.0 | zVAD necrop conf 80.0
Cc1ccc(-c2nc(CS(=O)CC(=O)NCCN3CCCCCC3)c(C)o2)cc1 (centres undefined)	none (no result: zVAD death inh, TNF necrop inh)
COc1ccc(Cl)cc1NC(=O)CCc1nnc2ccc(N3CCN(C)CC3)nn12	none (no result: zVAD death inh, TNF necrop inh)
CCOC(=O)c1cccc(NC(=O)Nc2ccc(OCC)cc2)c1	zVAD death inh 75.8 | zVAD necrop conf inactive
CCOc1ccccc1NC(=S)N1CCCCCC1	none (no result: zVAD death inh, TNF necrop inh)
COc1cc(NC(=S)Nc2ccccn2)c(OC)cc1Cl	zVAD death inh 78.8 | zVAD necrop conf inactive
O=[N+]([O-])c1cc(-c2nnc(Nc3ccccc3)c3ccccc23)ccc1N1CCOCC1	zVAD death inh 98.5 | zVAD necrop conf inactive
N#Cc1c(-c2ccccc2)cc(-c2ccccc2)nc1SCCC(=O)O	none (no result: zVAD death inh, TNF necrop inh)
Cc1ccc(/C=N\Nc2nc3ccc(Cl)cc3[nH]2)o1	zVAD death inh 86.5, HIF activator 12.6 | zVAD necrop conf 78.0
CCN1CCN(Cc2ccc(NC(=O)c3ccc(C)c(NC(=O)c4nccnc4N)c3)cc2C(F)(F)F)CC1	zVAD death inh 79.7 | zVAD necrop conf 78.8
CCC(=O)Nc1nc2ccc3sc(C)nc3c2s1	zVAD death inh 79.1 | zVAD necrop conf inactive
CCN(CC)CCc1c(C)[nH]c(C(=O)OCc2ccccc2)c1C	zVAD death inh 75.8 | zVAD necrop conf inactive
COC(=O)CCc1c(COC(C)=O)[nH]c(C(=O)OCc2ccccc2)c1C	none (no result: zVAD death inh, TNF necrop inh)
COc1ccc2c(C)nc(Nc3nc(C)c(C)c(=O)[nH]3)nc2c1	Calb FLC inconclusive, zVAD death inh 113.0 | zVAD necrop conf inactive
Cc1[nH]c2ccccc2c1/C=N/Nc1nncn1N	none (no result: HIF activator)
Cc1[nH]c2ccccc2c1/C=N/Nc1ccccn1	zVAD death inh 78.6 | zVAD necrop conf 84.8
CC(NCC(O)COCCC12CC3CC(CC(C3)C1)C2)c1ccccc1 (centres undefined)	none
Cc1nc2cc(NC(=O)NCc3ccc4c(c3)OCO4)ccc2o1	none
Cc1nn(-c2ccccc2)c(C)c1/C=N/NC(=O)c1ccccc1O	none (no result: zVAD death inh, TNF necrop inh)
CC1(C(=O)Nc2ccc3c(c2)OCCO3)CC1(Cl)Cl (centres undefined)	none (no result: zVAD death inh, TNF necrop inh)
CCCC(=O)Nc1nc2ccc3nc(C)sc3c2s1	zVAD death inh 91.1 | zVAD necrop conf inactive
CCCCN(C(=O)Cc1ccc(S(=O)(=O)N2CCOCC2)s1)c1c(N)n(CCCC)c(=O)[nH]c1=O	none (no result: zVAD death inh, TNF necrop inh)
CCn1cnc2cc(NCc3ccc(OC)cc3)ccc21	none
Cc1nc2c(ccc3nc(NC(=O)C4CC4)sc32)s1	zVAD death inh 80.3 | zVAD necrop conf inactive
C/C(=N\NC(=O)c1cc2ccccc2cc1O)c1cccs1	none (no result: zVAD death inh, TNF necrop inh)
CCOc1ccc(NC(=O)Nc2ccc3nsnc3c2)cc1	zVAD death inh 81.0 | zVAD necrop conf inactive
C(=N\Nc1nc2ccccc2s1)/c1ccco1	zVAD death inh 93.9 (no result: HIF activator) | zVAD necrop conf inactive
O=C(Cc1ccccc1)NNS(=O)(=O)c1ccc(F)cc1	none
CC(C)OCCCNC(=S)Nc1ccc(S(N)(=O)=O)cc1	zVAD death inh 75.5 | zVAD necrop conf inactive
O=C(OCn1ncc(Cl)c(Cl)c1=O)c1ccc(F)cc1	Calb FLC 107.4, zVAD death inh 78.1 | zVAD necrop conf 53.1
Nc1ncc(Br)cc1S(=O)(=O)NCCC(=O)N1CCN(c2ncccn2)CC1	zVAD death inh 91.6 | zVAD necrop conf inactive
Cc1[nH]nc2c1C(c1ccoc1)C(C#N)=C(N)O2 (centres undefined)	none
CCN(CCCNC(=O)Cn1ncc2c([nH]c3ccc(C)cc32)c1=O)c1ccccc1	none (no result: zVAD death inh, TNF necrop inh)
O=C(CCl)N(c1ccccc1)C1CCCCC1	zVAD death inh 78.2 | zVAD necrop conf 65.8
CN1CCN(NC(=O)c2cccc(C(F)(F)F)c2)CC1	none (no result: HIF activator)
CCc1cccc2c(C(=O)COC(=O)c3ccc(O)cc3)c[nH]c12	zVAD death inh 77.5 | zVAD necrop conf 73.5
Cc1nn(C)cc1S(=O)(=O)N1CCN(c2ccccc2)CC1	none (no result: zVAD death inh, TNF necrop inh)
O=C1CC(Sc2ccc(Cl)cc2)C(=O)N1c1ccc2c(c1)OCCO2 (centres undefined)	none
O=C(NCCCN1CCOCC1)c1ccc(NS(=O)(=O)c2ccccc2)cc1	none (no result: zVAD death inh, TNF necrop inh)
Cc1cn(-c2cc(C(=O)Nc3ccc(C)c(NC(=O)N4CCNC4=O)c3)cc(C(F)(F)F)c2)cn1	zVAD death inh 79.3 | zVAD necrop conf 51.2
Cc1nc2cc(NC(=O)Nc3ccc(Br)cc3)ccc2o1	zVAD death inh 80.3 | zVAD necrop conf inactive
CCOc1cc(/C=C(\C#N)C(=O)NCC2CCCO2)ccc1O (centres undefined)	none
CCOc1ccc(NC(=O)NC23CC4CC(CC(C4)C2)C3)cc1	zVAD death inh 87.8 | zVAD necrop conf inactive
Cc1cccc(N2CCN(C(=O)CCCCCn3c(=S)[nH]c4ccc(N5CCOCC5)cc4c3=O)CC2)c1C	none (no result: zVAD death inh, TNF necrop inh)
COc1ccc(N2CCN(c3cc(C)c4ccc(O)cc4n3)CC2)cc1	none
COc1ccc(N/N=C(/C(N)=O)C2=NC(C)(C)Cc3ccccc32)cc1	zVAD death inh 75.6 | zVAD necrop conf inactive
COc1ccc(/C=N/Nc2ccccn2)cc1OC	zVAD death inh 87.8, TNF necrop inh 53.5 | zVAD necrop conf 88.7
Brc1ccc(/C=N/Nc2nc3ccccc3o2)cc1	none (no result: zVAD death inh, TNF necrop inh)
Cc1ccccc1N1CC(O)(c2ccccc2)[N+]2=C1SCC2 (centres undefined)	none
O=C(OCn1ncc(Cl)c(Cl)c1=O)c1ccccc1Cl	Calb FLC 107.9, zVAD death inh 101.8 | zVAD necrop conf 64.2
O=C(CSc1nnc2n1CCCN2C(=S)Nc1ccc(Cl)cc1)c1ccccc1	zVAD death inh 93.0, TNF necrop inh 96.0 | zVAD necrop conf inactive
N#Cc1ccc(NCC(=O)Nc2ccc3c(c2)OCCO3)cc1	none
C(=N\Nc1nc2ccccc2s1)/c1cccs1	zVAD death inh 81.8 | zVAD necrop conf inactive
COc1ccc(NC(=O)Nc2ccccn2)cc1OC	zVAD death inh 76.5 | zVAD necrop conf inactive
N=C1S/C(=C\c2ccc(O)cc2)C(=O)N1c1ccc(F)cc1	zVAD death inh 80.4 | zVAD necrop conf inactive
Cc1ccc(NC(=O)Cn2cc([N+](=O)[O-])nc2C)cc1C	none (no result: zVAD death inh, TNF necrop inh)
N#Cc1cccc(NCC(=O)Nc2ccc3c(c2)OCCO3)c1	zVAD death inh 77.2 | zVAD necrop conf inactive
COc1cc(/C=N/Nc2ccccn2)ccc1O	zVAD death inh 87.0 | zVAD necrop conf 74.7
O=C(NNC(=O)c1ccc(NC(=O)c2ccccc2)cc1)Nc1ccccc1	zVAD death inh 75.6 | zVAD necrop conf inactive
Cc1ccc(C)c(NC(=O)NNC(=O)c2cc3ccccc3cc2O)c1	none (no result: zVAD death inh, TNF necrop inh)
Cc1ccc(S(=O)(=O)c2c(N)n(CCN3CCOCC3)c3nc4ccccc4nc23)cc1C	none
